This passage reports Potency and activity change, negative = cytotoxicity results from PubChem BioAssay (Tox21).

Records with an inconclusive call do not appear. Entries that show only a call come without a potency. Calls of active or inactive are those of the source. Calls follow the shape of the dose curve; as a rule, active = well fitted cell-killing curve with a large enough effect in the repeat runs; inconclusive = weak or mixed curves, or effect the other way; inactive = flat fitted curve, though single readings scatter.

A short description of this assay: cAMP Responsive Elements (CRE) small molecule agonists, cell-based qHTS assay: qHTS cell viability counter screen (AID 2060914). Also: nearly all actives have a fitted effect of over 50% in size. Particulars: CRE-bla HEK293T viability, CellTiter-Glo luminescence, 5 h; series mostly up to 92.4 µM. In outline: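 Cells are seeded and incubated 18 h, treated with compounds in DMSO for 3 h, read for the bla reporter, then given CellTiter-Glo; luminescence is measured after 30 min at room temperature.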
(In qHTS, concentration-response curves come from the screen itself.)
Turning to `O=C(c1ccccc1)C(Cl)Cl`, the Potency entry was “inactive”.
In the case of `CCOC(=O)CC(SP(=S)(OC)OC)C(=O)OCC` (stereo unspecified), the Potency result was “inactive”.
`c1ccc2c(c1)Sc1ccccc1N2CC1CN2CCC1CC2` (stereo unspecified): the Potency result is “inactive”.
On the same count and under the same terms, the value for `O=C(O)C(F)(F)C(F)(F)C(F)(F)C(F)(F)C(F)(F)C(F)(F)C(F)(F)C(F)(F)C(F)(F)C(F)(F)F` was “inactive”; that for `O=P1(N(CCCl)CCCl)NCCCO1` (stereo unspecified) was “inactive”.
The same measure, in the same setting: the value for `CNC(=O)N(C)c1nc2ccccc2s1` was “inactive”.
Consider `[O-][Br+2]([O-])O`, for which the Potency result was “inactive”.
The same measure, in the same setting: as for `CN(C)[C@@H]1C(=O)C(C(N)=O)=C(O)[C@@]2(O)C(=O)C3=C(O)c4c(O)cccc4[C@@](C)(O)[C@H]3C[C@@H]12`, the entry is “inactive”; as for `CC(C)(C)C(O)/C(=C\c1ccc(Cl)cc1Cl)n1cncn1` (stereo unspecified), “inactive”.
The same measure, in the same setting: as for `CCNc1nc(NCC)nc(SC)n1`, the entry is “inactive”.
The same measure, in the same setting: the value for `CO/N=C(/C1=NOCCO1)c1ccccc1Oc1ncnc(Oc2ccccc2Cl)c1F` was “inactive”.
`C[CH2][Hg][N]1C(=O)C2C(C1=O)C1(Cl)C(Cl)=C(Cl)C2(Cl)C1(Cl)Cl` (stereo unspecified): the activity change, negative = cytotoxicity was 14.8% [at 18.9 µM] (inactive).
With `N#Cc1c(-c2ccc(Cl)cc2)[nH]c(C(F)(F)F)c1Br`, the Potency entry was “inactive”.
Same read-out and setting: as for `S=C=S`, the entry is “inactive”; as for `Cc1ccccc1N`, “inactive”; as for `CN(C)C(=O)C(c1ccccc1)c1ccccc1`, “inactive”.
For the compound `Clc1ccc(C2(Cn3cncn3)CC(Br)CO2)c(Cl)c1` (stereo unspecified), the Potency entry is “inactive”.
Turning to `CCOP(=S)(NC(C)C)Oc1ccccc1C(=O)OC(C)C` (stereo unspecified), the Potency entry was “inactive”.
Regarding `C=C(C)CCl`, the Potency result was “inactive”.
As for `CNC(=O)Oc1cccc2c1OC(C)(C)O2`, the Potency result was “inactive”.
Still for that read-out and setting: as for `O=c1[nH]c2ccccc2n1CCCN1CCC(n2c(=O)[nH]c3cc(Cl)ccc32)CC1`, the entry is “inactive”.
